Test systems include NCI-H23 lung; NCI-H226 lung; HOP-62 NSCLC; NCI-H460 lung; HOP-92 NSCLC; NCI-H522 lung; A549/ATCC NSCLC; 786-0 renal; COLO 205 colon; DU-145 prostate; K-562 leukemia; MALME-3M melanoma; MDA-MB-231 breast; RXF 393 renal; SF-268 CNS; SF-295 CNS; SF-539 CNS; UACC-257 melanoma; M14 melanoma; NCI-H322M lung.
Common to all, as to assay: NCI-60 one-dose screen, 48 h (100 = growth as untreated, 0 = no growth, -100 = all killed)
What all share (conditions): 10 µM unless noted

This is part of a sample that, as a whole, favours compounds with a hit. Of some 83,000 tested, about 20% had one in any assay.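 How to read the values: 0–100, growth inhibition (40 = 60% inhibited); 0, no net growth; -100 to 0, cell death (-40 = 40% of starting cells died; -100 = all dead).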 Unmarked numbers belong to inactive results. Active and inactive are the calls of the source. Rule for the calls: active = growth percent below 10; inactive = the rest.

On to `Cc1nn(-c2ccc(Cl)cc2)c(=O)n1CCn1cnc2ccccc21`, for which the growth in the experiment with NCI-H23 lung was 96.2%; with NCI-H226 lung, 103%; in the experiment on HOP-62 NSCLC it was 101%; in the experiment on NCI-H460 lung, 107%; in the experiment on HOP-92 NSCLC, 101%; in the experiment on NCI-H522 lung, 85.3%. The growth with A549/ATCC NSCLC was 106%; in the experiment with 786-0 renal, 87.4%; in the experiment on COLO 205 colon it was 118%; in the experiment on DU-145 prostate, 114%; in the experiment on K-562 leukemia, 97.1%; with MALME-3M melanoma, 109%. Moreover, the growth in the experiment on MDA-MB-231 breast is 111%; in the experiment on RXF 393 renal it was 107%; with SF-268 CNS, 107%; in the experiment with SF-295 CNS it was 82.8%; with SF-539 CNS, 101%; in the experiment with UACC-257 melanoma it was 103%. Also, the growth in the experiment on M14 melanoma was 96.7%.

Take `Cc1cc(N2CCCCC2)nc(N(CCNc2ccnc3cc(Cl)ccc23)Cc2ccco2)n1`: the growth in the experiment with NCI-H23 lung was 9.31% (active); with NCI-H226 lung, 80.1%; in the experiment with HOP-62 NSCLC, 24.3%; with NCI-H460 lung it was 8.11% (active); in the experiment with HOP-92 NSCLC, 52%; in the experiment on NCI-H522 lung, 19.1%. For the same compound, the growth with A549/ATCC NSCLC is 36.6%; in the experiment with 786-0 renal, 23.4%; with COLO 205 colon, -13.7% (active); with DU-145 prostate, 46.4%; with K-562 leukemia, 2.04% (active); with MALME-3M melanoma, 40.2%. Further, the growth with MDA-MB-231 breast is 32.9%; with RXF 393 renal, 33.3%; in the experiment on SF-268 CNS it was 60.7%; in the experiment on SF-295 CNS, 48.7%; with SF-539 CNS, 30.7%; in the experiment with UACC-257 melanoma, 88%. For the same compound, the growth in the experiment on M14 melanoma was 9.4% (active).

Turning to `Cc1cc2nc3c4cc(O)ccc4n(CCN(C)C)c3nc2cc1C`, the growth in the experiment on NCI-H23 lung was -35.3% (active); with NCI-H226 lung it was -24.6% (active); with HOP-62 NSCLC, 3.06% (active); with HOP-92 NSCLC it was 21.1%; in the experiment with NCI-H522 lung it was -13.5% (active); with A549/ATCC NSCLC, -32.7% (active). Besides, the growth in the experiment on 786-0 renal is 5.67% (active); in the experiment with COLO 205 colon, -40.6% (active); in the experiment on DU-145 prostate, 6.38% (active); in the experiment on K-562 leukemia, 7.53% (active); in the experiment on MALME-3M melanoma, -61.6% (active); with MDA-MB-231 breast it was -5.62% (active). Besides, the growth is -54% (active) in the experiment on RXF 393 renal; 9.22% (active) with SF-268 CNS; -19.8% (active) in the experiment on SF-295 CNS; -13.1% (active) in the experiment with SF-539 CNS; -15.1% (active) with UACC-257 melanoma; -33.7% (active) in the experiment on M14 melanoma.

As for `CCC(c1ccc(OC)cc1)C(CC)c1ccc(O)c(CN2CCCCC2)c1` (configuration not stated), the growth with NCI-H23 lung is 63.5%; in the experiment on NCI-H226 lung, 70%; with HOP-62 NSCLC it was 95.5%; in the experiment with NCI-H460 lung, 77.1%; in the experiment with HOP-92 NSCLC, 52.2%; in the experiment with NCI-H522 lung it was 72.3%. Also, the growth in the experiment on A549/ATCC NSCLC is 84%; with 786-0 renal, 59.5%; in the experiment on COLO 205 colon, -12.9% (active); with DU-145 prostate, 86.6%; in the experiment on K-562 leukemia, 15.4%; in the experiment on MALME-3M melanoma, 28.1%. Besides, the growth with MDA-MB-231 breast is 77.6%; with RXF 393 renal, 53.7%; with SF-268 CNS, 86.1%; with SF-295 CNS, 78.9%; with SF-539 CNS, 69.3%; in the experiment with M14 melanoma, 44.3%.

As to `CN1CCN(c2ccc3nc(-c4[nH]ncc4Nc4ncnc5[nH]ccc45)[nH]c3c2)CC1`, the growth in the experiment on NCI-H23 lung was -1.38% (active); in the experiment on NCI-H322M lung it was 1.88% (active); in the experiment on HOP-62 NSCLC, -0.445% (active); in the experiment on NCI-H460 lung, 21%; in the experiment with HOP-92 NSCLC, 26.9%; in the experiment on NCI-H522 lung, -4.39% (active). Moreover, the growth in the experiment with A549/ATCC NSCLC is 24%; with 786-0 renal it was 2.96% (active); in the experiment with COLO 205 colon it was -59.8% (active); in the experiment with DU-145 prostate it was 7.18% (active); in the experiment on K-562 leukemia it was 7.3% (active); in the experiment on MALME-3M melanoma it was -16.6% (active). Further, the growth with MDA-MB-231 breast is -13% (active); in the experiment on RXF 393 renal it was -71.7% (active); in the experiment with SF-268 CNS, -9.53% (active); in the experiment on SF-295 CNS, -1.58% (active); with SF-539 CNS, -43.6% (active); in the experiment with UACC-257 melanoma it was 11.7%. The growth in the experiment on M14 melanoma is 3.42% (active).

Regarding `CC1=CC(=O)N(c2cccc3c(N4C(=O)C=C(C)C4=O)cccc23)C1=O`, the growth in the experiment on NCI-H23 lung is 79.4%; in the experiment on NCI-H322M lung, 102%; in the experiment with HOP-62 NSCLC, 100%; in the experiment on NCI-H460 lung, 113%; in the experiment on HOP-92 NSCLC, 78.6%; in the experiment with NCI-H522 lung, -74.6% (active). Further, the growth in the experiment with A549/ATCC NSCLC is 96.5%; with 786-0 renal it was 96.3%; in the experiment with COLO 205 colon, -45.6% (active); with DU-145 prostate, 72.3%; in the experiment on K-562 leukemia it was 6.92% (active); in the experiment with MDA-MB-231 breast, 107%. The growth is -10.7% (active) in the experiment on RXF 393 renal; 106% with SF-268 CNS; 121% in the experiment on SF-295 CNS; 32.7% in the experiment on SF-539 CNS; 82.4% in the experiment with UACC-257 melanoma; 96.2% with M14 melanoma.

Turning to `C=C(C)[C@@H]1CC[C@]2(CN)CC[C@]3(C)[C@H](CC[C@@H]4[C@@]5(C)CCC(=O)NC(C)(C)[C@@H]5CC[C@]43C)[C@@H]12`, the growth in the experiment with NCI-H23 lung was 85.3%; with HOP-62 NSCLC, 81.6%; with NCI-H460 lung it was 90.3%; with HOP-92 NSCLC, 54.6%; in the experiment on NCI-H522 lung it was 88%; in the experiment on A549/ATCC NSCLC it was 59.3%. Besides, the growth with 786-0 renal was 84.6%; in the experiment with COLO 205 colon it was 75.9%; in the experiment with DU-145 prostate, 75%; with K-562 leukemia, -4.63% (active); with MALME-3M melanoma, -14.1% (active); in the experiment on MDA-MB-231 breast, 58.7%. The growth is 59% in the experiment on RXF 393 renal; 64.5% in the experiment on SF-268 CNS; 82.1% with SF-295 CNS; 75.2% with SF-539 CNS; 29.6% with UACC-257 melanoma; 70.9% in the experiment with M14 melanoma.

Take `COc1ccc(/C=C/C(=O)c2ccc([N+](=O)[O-])cc2)cc1`: the growth in the experiment with NCI-H23 lung is 104%; in the experiment with NCI-H322M lung, 102%; in the experiment on HOP-62 NSCLC, 104%; with NCI-H460 lung, 110%; in the experiment on HOP-92 NSCLC, 87.7%; in the experiment with NCI-H522 lung, 83.7%. For the same compound, the growth with A549/ATCC NSCLC is 100%; with 786-0 renal, 94.7%; with COLO 205 colon, 114%; in the experiment on DU-145 prostate it was 109%; with K-562 leukemia it was 101%; in the experiment with MDA-MB-231 breast it was 94.5%. Also, the growth with RXF 393 renal was 110%; in the experiment on SF-268 CNS, 106%; in the experiment with SF-295 CNS, 114%; with SF-539 CNS, 104%; in the experiment with UACC-257 melanoma, 110%; in the experiment on M14 melanoma it was 106%.

Values taken from PubChem BioAssay (NCI).
